Experimental data from PubChem BioAssay AID1347120 (National Center for Advancing Translational Sciences (NCATS), 2019).
In all, about 390,000 compounds went through this assay and about 930 (0.24%) were called active. Roughly 5% stayed inconclusive and do not appear here. Calls follow the shape of the dose curve; as a rule, active = well fitted activation curve with a large enough effect; inconclusive = small, poorly fitted or top-dose-only effect; inactive = no such curve, though single readings can be large or run the other way. The list comes from a sample in which actives are over-represented; it also holds similar structures and randomly drawn compounds. Entries that show only a call come without a potency.

test: qHTS for Suppressors of FUS Proteinopathy: Primary screen using FUS-linked yeast assay; also: nearly all actives have a fitted effect of over 55% in size; settings: S. cerevisiae FUS-expressing, OD600, 24 h; Potency: growth rescue; series mostly up to 76.6 µM
Description: Several widespread neurodegenerative diseases, including Alzheimer disease, Huntington disease, Frontotemporal Lobar Degeneration (FTLD) and Amyotrophic Lateral Sclerosis (ALS), share a common pathological feature, namely accumulation of specific protein aggregates in diseased tissue. These diseases which is associated with protein misfolding (proteinopathies) have become increasingly problematic as the population ages and life expectancies are extended. Most proteinopathies are currently incurable, a situation confounded by the fact that the basis of neurodegeneration is generally poorly understood. There exists urgent and significant need to find therapeutics that can inhibit the toxicity associated with protein aggregation. A novel approach to understand the underlying mechanisms of neurodegenerative diseases has recently emerged in which the disease conditions are modeled in the yeast (Saccharomyces cerevisiae), a tractable eukaryotic organism with conserved protein quality control mechanisms. Yeast offers quick and reliable genetic manipulations and can be easily tailored to high-throughput screening (HTS).
For this project, a yeast model of the FUS proteinopathies (a spectrum of neurodegenerative diseases that include ALS and a subtype of FTLD) was generated and employed. The cytoplasmic accumulation of the DNA/RNA-binding protein FUS (also known as TLS) is causative to both familial and sporadic forms of ALS and FTLD. This yeast model recapitulates neuronal pathology by showing severe cytotoxicity associated with cytoplasmic accumulation of FUS aggregates and a specific interaction between FUS and TDP-43, another ALS-associated protein. […] Specifically, the cellular accumulation of misfolded FUS that disrupts RNA homeostasis in both yeast and higher eukaryotes. This model was validated to be suitable for quantitative HTS (qHTS) use for finding genetic or chemical factors that restore growth. […] Identified compounds that inhibits FUS-yeast toxicity is flagged, re-acquired, and validated for further investigation and optimization.
NIH Chemical Genomics Center [NCGC]
NIH Molecular Libraries Probe Production Centers Network [MLPCN]
Assay Submitter (PI): Frank Shewmaker PhD, Uniformed Services University of the Health Sciences
Compound CP55940 was used as the positive control. Column 1 was treated with CP55940 titration from 92uM (final concentration, 1:2 dilution), while Column 2 was treated with top dose 92uM. Columns 3 and 4 were treated with DMSO only as negative control to assess background and noise signal.
Four hundred fifty microliter of cultured yeast (in 20mL rich medium) provided by Dr. Shewmaker lab was incubated at 30C at 99% humidity for 3hr. The culture was then spun down at 4000rpm for 5min and the cell pellet was resuspended in 2mL of Sdmin Media + ALU(330) + 2.5% Raffinose. One hundred microliter of the suspension was added to 900uL of water and OD of the solution was obtained. Twenty mL of responding medium (provided by Shewmaker lab) + 2.5% raffinose was added to ensure cell density of 0.1; the solution was incubated overnight. Working cell solution (FUS-yeast in Sdmi + Sdmi + 1X ALU + 2% galactose media) was prepared (final OD at 0.005) and 3uL was dispensed in a 1536-well Aurora high based clear bottom assay plates. Controls and library compounds (at various final concentrations from 40uM to 0.32uM) were added using a 1536-well pin array using the Kalypsys pin-tool. The plates were then incubated for 24hrs in a cell-culture incubator (30C; 99% humidity). Absorbance at 600nm was then read using the PerkinElmer ViewLux plate reader.
Potency is read from the fitted curve at half-maximal effect.

Row | Compound | Potency
1 | COc1ccc(C2C(=O)N(C3CCCCCC3)CC(=O)N2CCc2ccc(Cl)cc2)cc1OC (stereo not drawn) | inactive
2 | COc1ccc(CCNC(=O)c2ccc3c(c2)sc2nc(-c4ccc(C)cc4)cn23)cc1OC | inactive
3 | CCO/C=C1\C(=O)N(c2ccc(OCC)cc2)C(=O)c2ccccc21 | inactive
4 | O=C(Nc1cc(C(F)(F)F)ccc1Cl)c1cc2nc(-c3ccc4c(c3)OCO4)cc(C(F)(F)F)n2n1 | inactive
5 | C#CCOCCOCCOCCNc1nc(N2CCN(C(=O)[C@H](CCC(=O)O)n3cc(C(N)CO)nn3)CC2)nc(N2CCN(C(=O)[C@H](Cc3ccc(O)cc3)n3cc(C(N)[C@H](C)CC)nn3)CC2)n1 (stereo partly drawn) | inactive
6 | CCOc1cccc(NC(=O)CSc2ncc(-c3ccc(Cl)cc3)[nH]2)c1 | inactive
7 | Cc1ccccc1C(=O)Nc1nnc(S(=O)(=O)N(C)c2ccc(Cl)cc2)s1 | inactive
8 | CCOC(=O)c1c(NC(C)=O)c2c3c(sc2n1Cc1c(C)cc(C)cc1C)CCCC3 | inactive
9 | CCC(=O)N1CCc2cc(Br)cc(S(=O)(=O)CCC(=O)N3CCN(c4ccc(F)cc4)CC3)c21 | inactive
10 | C#CCOCCOCCOCCNc1nc(N2CCN(C(=O)CCCCCCCCCCNC(=O)[C@H]([C@@H](C)CC)n3cc(CCCCN=C(N)N)nn3)CC2)nc(N2CCN(C(=O)CCCCCCCCCCNC(=O)[C@H](CO)n3cc(CCCSC)nn3)CC2)n1 | 3.16 µM (active)
11 | COc1ccc(C2=NN(C(=O)CSc3nc(=O)n4ccc(C)cc4n3)C(c3ccc(C)cc3)C2)cc1 (stereo not drawn) | inactive
12 | Cc1cccc(-n2ncc(C(=O)N3CCc4ccccc4C3)c2C2CCN(C(=O)OC(C)(C)C)CC2)c1 | inactive
13 | COc1ccc(-c2onc(C)c2C)cc1S(=O)(=O)NCCc1ccccc1 | inactive
14 | CCCN1CCN(CCCNC(=O)c2cnn(-c3ccc(C)cc3)c2-n2cccc2)CC1 | inactive
15 | Cc1ccc(Cl)cc1NC(=O)CCC(=O)N1CC(C)Sc2ccccc21 (stereo not drawn) | inactive
16 | Cc1cccc(CSc2nc3ccncc3n2CC(=O)N(C)C2CCCCC2)c1 | inactive
17 | O=C1CCC/C=C\C[C@@H](CC(=O)N(CCO)Cc2ccccc2)C(=O)NCCO1 | inactive
18 | CCc1cccc(NC(=O)c2cc(-c3ccccc3)n[nH]2)c1 | inactive
19 | CCN(Cc1ccccc1)S(=O)(=O)c1ccc2c(c1)CCCN2C(C)=O | inactive
20 | Cc1ccc(-c2cn3c(n2)sc2cc(C(=O)NCCCc4ccccc4)ccc23)cc1 | inactive
21 | Cc1ccc(NC(=O)CSc2nc3ccccc3c3nc(CCn4cncc4C)nn23)cc1F | inactive
22 | O=C(Nc1c(C(=O)N2CCN(c3ccc(F)cc3)CC2)oc2ccccc12)c1ccco1 | inactive
23 | Cc1ccc(C)c(N2CCN(CCCNC(=O)Nc3ccc(Cl)cc3)CC2)c1 | inactive
24 | CCOc1ccccc1NC(=O)C1CCCN(S(=O)(=O)c2cn(C)cn2)C1 (stereo not drawn) | inactive

Row | Compound | Potency
25 | CN(c1ccccc1)S(=O)(=O)c1ccc(NC(=O)COc2ccccc2)cc1 | inactive
26 | CCCCCN(C(=O)CCC(=O)OCC(=O)NC1CCC(C)CC1)c1c(N)n(CCCC)c(=O)[nH]c1=O (stereo not drawn) | 31.6 µM (active)
27 | Cc1ccc(NC(=O)C(c2ccccc2)N2CCN(C(=O)c3ccco3)CC2)cc1 (stereo not drawn) | inactive
28 | COc1ccc(S(=O)(=O)Nc2cccc3c2O[C@H](CN(C)S(=O)(=O)c2ccc(OC)cc2)[C@@H](C)CN([C@H](C)CO)C3=O)cc1 | inactive
29 | CC(C)S(=O)(=O)c1oc(-c2ccc(F)cc2)nc1S(=O)(=O)c1ccc(F)cc1 | inactive
30 | CC1Cc2cc(S(=O)(=O)CCC(=O)Nc3ccc(F)c(Cl)c3)ccc2N1C(=O)C1CC1 (stereo not drawn) | inactive
31 | Cc1cc(N2C(=O)C(=O)/C(=C(/O)c3ccccc3)C2c2cccc(Br)c2)no1 (stereo not drawn) | inactive
32 | O=C(CSc1nccn1C1CCCC1)Nc1cc(C(F)(F)F)ccc1Cl | inactive
33 | Cc1ccc(Cc2cnc(N)s2)o1 | 11.2 µM (active)
34 | CC1CCC(N2CC(=O)N(CCC3=CCCCC3)C(c3ccc(F)cc3)C2=O)CC1 (stereo not drawn) | inactive
35 | C#CCOCCOCCOCCNc1nc(N2CCN(C(=O)CCCCCCCCCCNC(=O)[C@H](CCCCN)n3cc(C)nn3)CC2)nc(N2CCN(C(=O)CCCCCCCCCCNC(=O)[C@H](CO)n3cc(CCCSC)nn3)CC2)n1 | 11.2 µM (active)
36 | CC(C)(C)c1ccc(S(=O)(=O)Nc2ccc(O)c(Sc3nc4ccccc4s3)c2)cc1 | inactive
37 | CCC1CCCCN1Cc1c(O)ccc2c(=O)c(Oc3ccccc3Cl)c(C(F)(F)F)oc12 (stereo not drawn) | inactive
38 | Cc1ccc(NC(=O)C2CCN(S(=O)(=O)c3cc(-c4noc(C)n4)ccc3C)CC2)c(C)c1 | inactive
39 | COC(=O)[C@]12C[C@H](CC(=O)N3CCOCC3)C(=O)N(Cc3ccc(Cl)cc3Cl)C1=C[C@H](COCc1ccccc1)O[C@@H]2C | inactive
40 | O=C(c1ccc(C(F)(F)F)cc1)N1CCC(c2nc(-c3ccc(S(=O)(=O)N4CCCC4)cc3)no2)CC1 | inactive
41 | CCCn1c2ccccc2c2cnn(CC(=O)NCC3CCN(Cc4ccc(C)cc4)CC3)c(=O)c21 | inactive
42 | COc1cc(OC)c(NC(=O)c2cc(S(=O)(=O)N3CCCC3)cn2C)cc1Cl | inactive
43 | CCOC(=O)C1=C(C)NC2=C(C(=O)CC(C)(C)C2)C1c1ccsc1 (stereo not drawn) | inactive
44 | CCN1CCN(CCCNC(=O)c2ccc3c(c2)sc2nc(-c4ccc(OC)cc4)cn23)CC1 | inactive
45 | Cc1c(NC(=O)Cc2ccccc2)cccc1-c1nc2cccnc2s1 | inactive
46 | COc1ccc(N2CCN(S(=O)(=O)c3ccc4c(c3)NC(=O)C(C)C(=O)N4)CC2)cc1 (stereo not drawn) | inactive
47 | COC(=O)[C@]12C[C@H](CC(=O)NCCc3ccccc3OC)C(=O)N(Cc3ccco3)C1=C[C@H](C(C)C)O[C@@H]2C1CC1 | inactive
48 | COc1cccc(NC(=O)N2CCN(C(=O)c3nsc4ccccc34)CC2)c1 | inactive

Row | Compound | Potency
49 | CCOCCCn1c(SCC(=O)Nc2ccc(CC)cc2)nc2ccccc2c1=O | inactive
50 | CCCn1c(C)cc(/C=C(\C#N)C(=O)OCC(=O)N(C)c2c(N)n(Cc3ccccc3)c(=O)[nH]c2=O)c1C | 25.1 µM (active)
51 | C#CCOCCOCCOCCNc1nc(N2CCN(C(=O)C([C@@H](C)O)n3cc([C@@H](N)CCCCN)nn3)CC2)nc(N2CCN(C(=O)[C@H](CCCCN)n3cc(CN)nn3)CC2)n1 (stereo partly drawn) | inactive
52 | Cc1nn(C(C)C(=O)Nc2ccc(C(C)C)cc2)c(=O)c2c1sc1ccccc12 (stereo not drawn) | inactive
53 | CCOC(=O)C1=C(c2ccccc2)Nc2ncnn2C1c1ccc(Cl)cc1 (stereo not drawn) | inactive
54 | CC(NC(=O)c1cc(Sc2ccc(F)cc2F)nc2ccccc12)c1ccccc1 (stereo not drawn) | inactive
55 | COc1ccc(CCNC(=O)c2nn(C)c3c2CSc2ccccc2-3)cc1OC | inactive
56 | Cc1cccc(CCNC(=O)c2ccc3c(c2)nc2n3CCC(C)C2)c1 (stereo not drawn) | inactive
57 | CCOC(=O)C1=C(C)Nc2sc(C(=O)c3ccc(Br)cc3)c(N)c2C1c1ccc(C(=O)OC)cc1 (stereo not drawn) | 31.6 µM (active)
58 | CN(Cc1ccccc1)C(=O)CCS(=O)(=O)c1cc(Br)cc2c1N(C(=O)C1CC1)CC2 | inactive
59 | O=C(CSc1nccn1-c1ccc(F)cc1)Nc1cccc2ccccc12 | inactive
60 | CCN1C(=O)[C@H]2[C@@H](c3ccc(SC4CCCCC4)c(OC)c3)N[C@@](Cc3ccccc3)(C(=O)OC)[C@H]2C1=O | inactive
61 | COCCNC(=O)c1cc(-c2cccc(Cl)c2)on1 | inactive
62 | O=C(CN1CCOCC1)Nc1c2c(nc3c1CCC3)CCC2 | inactive
63 | O=C(COc1ccccc1Cl)Nc1ccc2nc(SCC(=O)N3CCCC3)sc2c1 | inactive
64 | CC(C)(C)OC(=O)C[C@@H]1C/C=C\C[C@@H](CC(=O)N[C@H](CO)Cc2ccccc2)C(=O)NC[C@@H](c2ccccc2)OC1=O | inactive
65 | Cc1ccc(NC(=O)c2cc(S(=O)(=O)NCCC3=CCCCC3)ccc2F)cc1C | inactive
66 | CC(=O)N1CCCc2cc(S(=O)(=O)N3CCC(C(=O)NCc4ccc(F)cc4)CC3)ccc21 | inactive
67 | COC(=O)[C@]12C[C@H](CC(=O)NCc3cccc4ccccc34)C(=O)N(CCc3ccc(OC)c(OC)c3)C1=C[C@H](C1CCCC1)O[C@@H]2C | 12.6 µM (active)
68 | CC1C(=O)Nc2ccc(S(=O)(=O)N3CCN(c4ccccc4F)CC3)cc2NC1=O (stereo not drawn) | inactive
69 | COc1ccccc1-c1cc(C(F)(F)F)nc(S(=O)(=O)CCCC(=O)Nc2ccc(F)cc2F)n1 | inactive
70 | COc1ccccc1NC(=O)c1sc2nc(C)c(C(=O)Nc3ccc(Cl)cc3)c(-c3ccc(Br)cc3)c2c1N | inactive
71 | CC1CCc2sc(C(=O)N/N=C/C3CCCCC3)cc2C1 (stereo not drawn) | inactive
72 | CN(C)S(=O)(=O)c1cccc(NC(=O)COc2ccc3ccccc3c2)c1 | 22.4 µM (active)

Row | Compound | Potency
73 | CCOc1ccc(NC(=O)c2c(NC(=O)Cc3ccccc3)sc3c2CCCCC3)cc1 | inactive
74 | Cc1cc(NC(=O)C2CCC(CNS(=O)(=O)c3ccc(Br)s3)CC2)ccc1Br (stereo not drawn) | inactive
75 | CCc1ccccc1NC(=O)N1CCN(C(=O)c2nsc3ccccc23)CC1 | inactive
76 | Cc1cccc(Cn2c(SCc3ccc(C(=O)N4CCC(C)CC4)cc3)nc3ccncc32)c1 | inactive
77 | Cc1ccc(NC(=O)c2nc(S(=O)(=O)Cc3cccc(C)c3)ncc2Cl)cc1 | inactive
78 | COc1ccccc1CNC(=O)Cn1nc(C)c2nn(-c3ccc(Cl)cc3)c(C)c2c1=O | inactive
79 | Cc1cc(N2C(=O)C(=O)/C(=C(/O)c3ccc(Cl)cc3)C2c2cccc(Br)c2)no1 (stereo not drawn) | inactive
80 | COc1ccc(CC(=O)NCCc2sc3nc(-c4ccc(OC)cc4)nn3c2C)cc1 | inactive
81 | COC(=O)[C@@]12CCCCC=C1N(CCc1ccc(Cl)cc1)C(=O)[C@H]2CC(=O)NCc1ccc(OC)c(OC)c1 | inactive
82 | Cc1ccc2nc(N3C(=O)C(O)=C(C(=O)c4ccco4)C3c3cccc(O)c3)sc2c1 (stereo not drawn) | 15.8 µM (active)
83 | Cc1cccc(NC(=O)C2CCCN2S(=O)(=O)c2cccc3nsnc23)c1C (stereo not drawn) | inactive
84 | CCNC(=O)Cn1nc(C)n2c(cc3c(OC)cccc32)c1=O | inactive
85 | CCN(C(=O)COC(=O)CCOc1cccc(C)c1)c1c(N)n(Cc2ccccc2)c(=O)[nH]c1=O | inactive
86 | Cc1cc(/C=N/NC(N)=O)c(C)n1C1CCCCC1 | 22.4 µM (active)
87 | Cc1ccc2nc(N3CCN(c4cccc(Cl)c4)CC3)c3nnnn3c2c1 | inactive
88 | Cc1oc2ccc(O)c(CN3CCC(C)CC3)c2c1C(=O)Nc1ccccc1 | inactive
89 | COc1ccc(S(=O)(=O)N(C)C[C@H]2Oc3c(NC(=O)Nc4ccc5c(c4)OCO5)cccc3C(=O)N([C@H](C)CO)C[C@@H]2C)cc1 | 25.1 µM (active)
90 | COc1ccc(Cc2nc3ccc(C(=O)NCc4ccccc4C)cc3o2)cc1 | inactive
91 | CCCCn1c(N)c(N(CCC(C)C)C(=O)COC(=O)c2ccc(CC)cc2)c(=O)[nH]c1=O | inactive
92 | COc1ccc(OC)c(-n2nnc(-c3nc(-c4cc(OC)c(OC)c(OC)c4)no3)c2C)c1 | inactive
93 | CCOc1ccc(-c2cc3c(=O)n(CC(=O)NCc4ccc(OC)cc4)ccn3n2)cc1 | inactive
